Results filed as inconclusive are left out. Unmarked numbers belong to inactive results. Active and inactive are the calls of the source. Calls come from the whole dose curve; as a rule, active = well fitted inhibition curve with a large enough effect; inconclusive = small, poorly fitted or top-dose-only effect; inactive = flat fitted curve, though single readings scatter.
tested on: KB-3-1; assay: Cytotoxic Profiling of Annotated Libraries Using Quantitative High-Throughput Screening (AID 1296008); conditions: Five cell lines viability, CellTiter-Glo ATP luminescence, 48-72 h; max response: hits give low values; note: nearly all actives have a fitted effect of over 60% in size
Method in brief: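 Compounds were pin-transferred onto cells and incubated 48 or 72 hr at 37 degree Celsius, 95% humidity. CellTiter-Glo was added, plates sat 10 min at room temperature, then ATP-coupled luminescence was imaged as the viability read-out.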
% is set by controls: 0 for no effect and ±100 for the full control effect.

| Structure (SMILES) | max response | outcome |
| --- | --- | --- |
| CC1(C)CC[C@]2(C(=O)O[C@@H]3O[C@H](CO)[C@@H](O)[C@H](O)[C@H]3O)CC[C@]3(C)C(=CCC4[C@@]5(C)CC[C@H](O[C@H]6O[C@H](CO)[C@@H](O)[C@H](O[C@@H]7O[C@H](CO)[C@@H](O)[C@H](O)[C@H]7O)[C@H]6O)C(C)(C)C5CC[C@]43C)[C@@H]2C1 (some centres undefined) | 4.79% | – |
| COC(=O)[C@H](Cc1cccc(C(=N)N)c1)[C@@H](C)NC(=O)c1ccc(-c2cc[n+]([O-])cc2)cc1 | – | inactive |
| C[C@@H]1CC[C@]2(C(=O)O[C@@H]3O[C@H](CO[C@@H]4O[C@H](CO)[C@@H](O)[C@H](O)[C@H]4O)[C@@H](O)[C@H](O)[C@H]3O)CC[C@]3(C)C(=CCC4[C@@]5(C)CC[C@H](O)[C@](C)(C(=O)O)C5CC[C@]43C)[C@@H]2[C@]1(C)O (some centres undefined) | 2.71% | – |
| O=C(OC[C@H]1O[C@H](O[C@]2(CO)O[C@H](CO)[C@@H](O)[C@@H]2O)[C@H](O)[C@@H](O)[C@@H]1O)c1ccc(O)cc1 | 0.316% | – |
| CC12CC34CC(O)C5C(CO)(CO)CC(=O)CC5(C)C3CC1C2C4 (centres undefined) | 0.93% | – |
| CC(C)[C@](O)(c1ccc2cc(OC(F)F)c(OC(F)F)cc2c1)c1cn[nH]n1 | -6.26% | – |
| O=C(CCCCC1CCCCC1)N1CCC(c2cnc[nH]2)CC1 | -20.1% | – |
| CNC(C)C(=O)NC(C(=O)N1CCCC1C(=O)Nc1cccc2ncccc12)C(C)C (centres undefined) | 2.7% | – |
| C=C1CC[C@@]2(OC1)O[C@H]1CC3[C@@H]4CC=C5C[C@H](O[C@H]6OC[C@@H](O)C(O)[C@@H]6O[C@@H]6O[C@@H](C)[C@H](O)[C@@H](O[C@@H]7O[C@H](CO)[C@@H](O)[C@H](O)[C@H]7O)[C@H]6O)C[C@@H](O)[C@]5(C)C4CC[C@]3(C)[C@H]1[C@@H]2C (some centres undefined) | -1.49% | – |
| Cc1c(C)c(NCC(=O)N(C)C2CCN(Cc3ccc(C(N)=O)cc3)CC2)c(C)c(C)c1N | -3.8% | – |
| CC1CCC2(C(=O)O)CCC3(C)C(=CCC4C5(C)CCC(O)C(C)(C(=O)O)C5CCC43C)C2C1(C)O (centres undefined) | 3.72% | – |
| C=C1C[C@]23C[C@H]1CC[C@H]2[C@]1(C)CC[C@H](O)[C@@](C)(C(=O)O)[C@H]1[C@@H]3C(=O)O | -2.4% | – |
| COC(=O)C(CC1(OC(=O)C(C)C)c2ccccc2N2C(=O)C(C)(C)N(O)C21)n1cnc2ccccc2c1=O (centres undefined) | 5.72% | – |
| C=C[C@H]1[C@H](O[C@@H]2O[C@H](CO)[C@@H](O)[C@H](OC(=O)/C=C/c3ccc(O)c(OC)c3)[C@H]2O)OC=C2C(=O)OCC[C@]21O | 6.87% | – |

From PubChem BioAssay (NCATS)
